Among all 5,500 compounds or so, about 2,000 (36%) were called active. Another 18% or so got no clear call; they are omitted. No stated cut-off is given here; in the data, active means normalized growth mostly below about 0.91 (no sharp cut-off); inconclusive means no clear call, values can overlap the other calls; inactive means mostly above about 0.92. The list shows a part of the results.
Experiment: chemical genetic growth profiling, strain panel (AID 1159580);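 further: tested at 20 µM; growth read once vehicle control cultures reached saturation at 30 °C; 1 = growth at the plate median or of vehicle wells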
Settings: S. cerevisiae deletion strains, growth OD

Measured: normalized growth

Nc1ccc(N=Nc2ccc(S(N)(=O)=O)cc2)c2ccccc12
inactive: locus YAL013W, strain DEP1, stronger effect = lower value 0.999 | locus YBR229C, strain ROT2, stronger effect = lower value 1 | locus YCL061C, strain MRC1, stronger effect = lower value 0.998 | locus YDL101C, strain DUN1, stronger effect = lower value 0.98 | locus YDR150W, strain NUM1, stronger effect = lower value 0.906 | locus YEL061C, strain CIN8, stronger effect = lower value 0.989 | locus YGR078C, strain PAC10, stronger effect = lower value 1 | locus YGR229C, strain SMI1, stronger effect = lower value 1 | locus YHR030C, strain SLT2, stronger effect = lower value 1.04 | locus YHR087W, strain rtc3, stronger effect = lower value 0.995 | locus YJL187C, strain SWE1, stronger effect = lower value 1.01 | locus YJR043C, strain POL32, stronger effect = lower value 1 | locus YJR075W, strain HOC1, stronger effect = lower value 1.02 | locus YLR039C, strain RIC1, stronger effect = lower value 0.983 | locus YLR058C, strain SHM2 (second series), stronger effect = lower value 1.01 | locus YLR085C, strain ARP6, stronger effect = lower value 1.03 | locus YLR262C, strain YPT6, stronger effect = lower value 1 | locus YML094W, strain GIM5, stronger effect = lower value 0.986 | locus YMR219W, strain ESC1, stronger effect = lower value 0.994 | locus YMR263W, strain SAP30, stronger effect = lower value 0.916 | locus YNL153C, strain GIM3, stronger effect = lower value 1 | locus YNL298W, strain CLA4 (second series), stronger effect = lower value 0.982 | locus YNL322C, strain KRE1, stronger effect = lower value 0.997 | locus YNR030W, strain Alg12, stronger effect = lower value 1.01 | locus YPL055C, strain LGE1, stronger effect = lower value 0.893 | locus YPL241C, strain CIN2, stronger effect = lower value 1 | locus YPR135W, strain CTF4, stronger effect = lower value 1.06

Source: PubChem BioAssay AID1159580 (chemical genetic matrix, 2015)
